# Bioassay records (PubChem BioAssay)
# AMA1-RON2 inh: disrupts binding of P. falciparum AMA1 to RON2 | Potency, µM (series often up to 58.2 µM), inactives show at the highest dose activity change, negative = inhibition, usual class: inhibitors | AlphaScreen AMA1-biotinylated RON2 peptide binding | 360,000 compounds, 0.2% hits;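 note: 0% = vehicle wells and -100% = peptide control; nearly all actives have a fitted effect of over 45% in size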
#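 AMA1 (3D7) with his tag at 25 nM final met compounds first, then biotinylated RON2 peptide at 25 nM; detection used donor plus acceptor beads, 10 µg/mL apiece, read by AlphaScreen after 30 min at room temperature.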
# HCV inhibitor: inhibitors of hepatitis C virus infection; Huh7.5.1 HCVcc-Cre infection, luciferase reporter, 44 h; Potency, µM (doses to about 41.8 µM), for inactives: at the top dose activity change, negative = inhibition, usual class: inhibitors; 340,000 compounds, 3.4% hits; AID 651820
#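 Luciferase read-out (15 sec integration) after a 15 min room-temperature substrate step quantifies HCVcc-Cre infection. Cells, 1,000 per well, had compound added 4 h post-plating, then virus at ~0.5 moi, and were cultured 44 h.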
# Pf growth 48h: P. falciparum growth inhibition at 48 hours (one generation); P. falciparum luciferase growth in erythrocytes, 48 h; Potency, µM (titrated, usually from 28.7 µM), for the others: at the highest dose activity change, negative = inhibition, usual class: inhibitors; 310,000 compounds, 5.9% hits; AID 504832
#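 Firefly luciferase activity from engineered P. falciparum reports growth; inhibitors lower the luminescent signal. Cultures contained 2% hematocrit erythrocytes at 0.1% final parasitemia.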
# AmpC detergent: blocks E. coli AmpC beta-lactamase in detergent assay | 370,000 compounds, 0.041% hits | P00811 | AmpC hydrolysis of nitrocefin, absorbance 480 nm, 0.01% Triton | Potency, µM (top dose mostly 114 µM), for the others: top-dose activity change, negative = inhibition, hits mostly inhibitors;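 note: 0% = no-compound wells and -100% = no-enzyme wells; nearly all actives have a fitted effect of over 25% in size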
# Target sequence (P00811 whole entry, looked up): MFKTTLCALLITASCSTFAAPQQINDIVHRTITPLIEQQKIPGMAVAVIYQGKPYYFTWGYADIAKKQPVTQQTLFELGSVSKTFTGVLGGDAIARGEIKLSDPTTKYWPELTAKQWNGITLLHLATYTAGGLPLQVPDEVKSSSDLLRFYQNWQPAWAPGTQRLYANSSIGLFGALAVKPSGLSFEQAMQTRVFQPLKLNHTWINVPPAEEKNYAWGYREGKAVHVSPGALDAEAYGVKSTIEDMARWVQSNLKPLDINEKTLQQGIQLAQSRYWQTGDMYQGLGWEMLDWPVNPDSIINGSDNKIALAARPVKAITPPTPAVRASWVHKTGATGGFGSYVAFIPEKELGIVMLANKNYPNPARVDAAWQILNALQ
#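 AmpC (5.3 nM in the dispensed reagent) in 20 mM phosphate pH 7.0 with 0.01% (detergent screen) or 0.0001% Triton X-100 was preincubated with compounds for 15 min at room temperature. Nitrocefin was then added from an 800 uM solution, and hydrolysis was followed at 480 nm.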
# Pf growth 96h: P. falciparum growth inhibition at 96 hours; 320,000 compounds, 6.9% hits; AID 504834; P. falciparum luciferase reporter growth, 96 h; Potency, µM (series often up to 28.7 µM), without a hit: at the top dose activity change, negative = inhibition, most hits filed as inhibitors
#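 Delayed-death screen, second-generation endpoint: infected erythrocytes, 2% hematocrit, 0.05% parasitemia final; 96 hours at 37 C, 5% CO2; luciferase detection reagent; luminescence decrease equals reduced growth.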
# AmpC no deterg: blocks E. coli AmpC beta-lactamase in detergent-free assay; AmpC nitrocefin hydrolysis, absorbance 480 nm, 0.0001% Triton; Potency, µM (top dose mostly 57.1 µM), for inactives: top-dose activity change, negative = inhibition, usual class: inhibitors; 330,000 compounds, 0.52% hits; AID 485341;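 note: plate controls were no compound for no effect and no enzyme for full effect; nearly all actives have a fitted effect of over 20% in size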
#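 20 mM phosphate pH 7.0 + 0.01% (detergent screen) or 0.0001% Triton X-100; 5.3 nM AmpC reagent; cpd preinc 15 min RT; nitrocefin (800 uM stock) to start; A480 q20 s × 4 min; Activity was normalised to no-enzyme and no-compound control wells.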
# The depositor's hits bear a star; ? = inconclusive; . = no result shown. This is a sample that favours compounds with a hit; in the whole collection about 11% have one here. Calls come from the whole dose curve; as a rule, active = well fitted curve in the direction sought with a large enough effect; inconclusive = small, poorly fitted or top-dose-only effect, or another doubt; inactive = no such curve, though single readings can be large; an effect the other way counts as inactive or inconclusive. Unless noted, % is set by controls: 0 for no effect and ±100 for the full control effect; potency is the fitted concentration of half-maximal effect.
SMILES,AMA1-RON2 inh,HCV inhibitor,Pf growth 48h,AmpC detergent,Pf growth 96h,AmpC no deterg
C=CCn1c(C)cc(C(=O)CSc2nnc(NC(C)C)s2)c1C,-1%,-18%,?,-1%,4.7µM*,-12%
O=C(Nc1nc2ccc(Cl)cc2s1)C1CC1,4%,8.9µM*,.,.,.,.
CNC(=S)N(Cc1ccc(OC)cc1)C1CC(=O)N(c2ccc(C(=O)OC)cc2)C1=O (stereo unspecified),.,-3%,?,-12%,5.9µM*,2%
CCc1c(C)c2ccc(O)c(CN3CCN(c4ccc(OC)cc4)CC3)c2oc1=O,.,.,.,18%,.,.
COc1ccc(N2CCN(C(=O)CCCn3c(=O)[nH]c4ccsc4c3=O)CC2)cc1,-5%,5%,.,-8%,7.4µM*,-3%
CCCCc1ccc(C(=O)Nc2ccc3nc(N(CC)CC)cc(C)c3c2)cc1,.,.,.,4%,.,.
CC(C)(C)C(=O)N1CCN(C(c2ccccc2)c2ccccc2)CC1,-7%,-22%,12µM*,7%,10µM*,86%
Cc1cccn2c(=O)c3cc(C(=O)NCc4ccccc4Cl)sc3nc12,.,.,.,4%,.,.
C#CCOCCOCCOCCNc1nc(N2CCOCC2)nc(N2CCN(C(=O)[C@H]([C@@H](C)CC)n3cc([C@@H](N)CC(C)C)nn3)CC2)n1,6%,-7%,?,3%,6.6µM*,184%
Cc1ccc(-c2nc(N)c3c(-c4ccc(C)cc4)nn(C(C)(C)C)c3n2)cc1,-3%,?,-17%,0%,?,-14%
COc1cccc2c(=O)n(CC(=O)N3CCCCC3)ccc12,1%,20%,5%,2%,0%,40µM*
COC(=O)c1[nH]c2cccc(OC)c2c1NC(=O)CN1CCN(c2cccc(OC)c2)C(C)C1 (stereo unspecified),-7%,-10%,?,0%,-14%,202%
CCOc1cc(S(=O)(=O)NCc2ccccn2)ccc1Cl,43%,-1%,-10%,5%,8.3µM*,-21%
COCCN(C(=S)Nc1cccc(OC)c1)C1CCN(C(C)=O)CC1,-8%,20%,-7%,-8%,21%,-16%
Cn1nnc2c(NCc3ccccc3)ncnc21,.,.,.,-1%,.,.
CCCc1c(C(=O)NNc2ccccc2OC)cnn1-c1ccccc1,?,-17%,?,-2%,9.3µM*,-2%
COc1ccc(OC)c(Nc2nc3ccccc3n3c(C)nnc23)c1,.,.,.,14%,.,.
O=C(Nc1cccc(C(=O)N2CCCCC2)c1)c1nsc2ccccc12,.,.,.,0%,.,.
Cc1nn(-c2ccccc2)c(N2CCCC2)c1/C=N/NC(=S)Nc1ccccc1C(F)(F)F,44%,?,?,?,4.7µM*,-8%
CN(CC1CCCN(CCc2cccc(C(F)(F)F)c2)C1)C(=O)c1cc2ccccc2o1 (stereo unspecified),-15%,?,10µM*,?,31%,313%
Brc1cccc(OCCCCn2cncn2)c1,-7%,-4%,15%,-13%,5%,-8%
CCN(CC)CCNc1c2c(c(C#N)c3nc4ccccc4n13)CCCC2,36%,?,10µM*,2%,.,-21%
CCN1C(=O)C(CC(=O)N2CCN(C(c3ccccc3)c3ccccc3)CC2)N(CC)C1=O (stereo unspecified),9%,6%,12µM*,1%,?,112%
CN(c1ccc(C(=O)NCCCn2ccnc2)cc1)S(C)(=O)=O,-10%,3%,15%,7%,-11%,-10%
COc1cccc(CNC(=O)C(C)n2c(=O)cc(-c3ccccc3)c3c(C)nn(C)c32)c1 (stereo unspecified),.,.,.,-3%,.,.
